# Bioassay records (PubChem BioAssay)
# Sampled rows, rich in hits. Any-hit rate of the full collection: about 3.1%.
# Mtb FBA inh – Mtb FBA enzyme inhibitors, primary screen, biochemical, fluorescence, strain H37Rv | Fructose-bisphosphate aldolase (Mycobacterium tuberculosis (strain ATCC 25618 / H37Rv)), … | purified M. tuberculosis FBA, fluorescence read-out | inhibition, % at 1 µM | actives 2.3% (n = 360,000) | AID 588726, 2011; in the data active = inhibition above about 27%;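 also: 0% = vehicle and 100% = reference inhibitor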
# Target sequence (P9WQA3 whole entry, looked up): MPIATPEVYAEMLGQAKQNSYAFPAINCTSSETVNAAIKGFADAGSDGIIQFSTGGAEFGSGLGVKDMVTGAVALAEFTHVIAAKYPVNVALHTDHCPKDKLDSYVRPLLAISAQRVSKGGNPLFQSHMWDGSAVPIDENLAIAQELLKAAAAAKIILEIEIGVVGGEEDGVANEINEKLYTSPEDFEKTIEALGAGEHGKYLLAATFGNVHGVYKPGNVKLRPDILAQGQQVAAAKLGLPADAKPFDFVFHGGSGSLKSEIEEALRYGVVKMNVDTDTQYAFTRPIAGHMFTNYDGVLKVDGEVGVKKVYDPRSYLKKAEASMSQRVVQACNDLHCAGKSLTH
# Mtb BioA inh – M. tuberculosis BioA enzyme inhibitors, primary screen, biochemical, plate reader, single point, HTS. purified M. tuberculosis BioA enzyme. actives 0.096% (n = 360,000). inhibition, % at 9.99 µM. 7,8-diaminopelargonic acid synthase BioA (Mycobacterium tuberculosis). AID 602481, 2012; in the data active = inhibition above about 40%
# GDH-TPI counter – GDH-TPI coupling enzyme inhibitors, primary screen, artefact control for M. tuberculosis FBA inhibitor project, biochemical, absorbance, full deck; inhibition, % at 4.8 µM; AID 588335, 2011; GDH-TPI coupled enzyme counterscreen, NADH absorbance; actives 1.2% (n = 360,000); in the data active = inhibition above about 30%;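 also: 0% = DMSO wells and 100% = wells lacking the enzyme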
# FadD28 FP inh – inhibitors of FadD28 bisubstrate probe binding, primary screen, biochemical, fluorescence polarization, single point. Mycobacterium tuberculosis FadD28 fatty-acid-AMP ligase. inhibition, % at 12.5 µM. actives 0.22% (n = 360,000); in the data active = inhibition above about 8.5%, passing the limit was not always enough
# 3CLpro inhibitor – SARS-CoV 3CLpro protease inhibitors, primary screen, biochemical, quenched FRET; Replicase polyprotein 1ab (Severe acute respiratory syndrome coronavirus), P0C6X7; AID 1706, 2009; recombinant SARS-CoV 3CLpro, quenched FRET peptide cleavage; inhibition, % at 6 µM; actives 0.14% (n = 290,000); in the data active = inhibition above about 12%
# Starred values were filed as active, the others as inactive; / = no result shown; + = active, no number.
SMILES,Mtb FBA inh,Mtb BioA inh,GDH-TPI counter,FadD28 FP inh,3CLpro inhibitor
O=C(N/N=C/c1cccnc1)c1cccc(N2CCCC2=O)c1,-6,25,-5,-3,5
C[C@H](CO)N1C[C@H](C)[C@H](CN(C)Cc2ccccc2)OCCCC[C@H](C)Oc2ccc(NC(=O)Nc3cccc4ccccc34)cc2C1=O,/,4,/,/,/
C[C@@H]1CN([C@H](C)CO)C(=O)Cc2cc(NS(C)(=O)=O)ccc2O[C@@H]1CN(C)S(=O)(=O)c1ccc(Cl)cc1,/,0,/,/,/
CCCN(C)C[C@H]1Oc2cc(C#Cc3ccccn3)ccc2S(=O)(=O)N([C@H](C)CO)C[C@H]1C,/,0,/,/,/
C[C@H](CO)N1C[C@H](C)[C@H](CN(C)C(=O)Nc2cccc(F)c2)OCc2ccccc2-c2ccccc2C1=O,/,0,/,/,/
Cc1nn(Cc2ccccc2Cl)c(C)c1NC(=O)c1nc2ncccn2n1,0,32,37*,-5,-3
N#Cc1cc2c(=O)n3ccccc3nc2n(CCCn2ccnc2)c1=N,25,-6,3,-3,2
Cc1ccc(NC(=S)NNC(=O)c2ccc(N3CCOCC3)c([N+](=O)[O-])c2)cc1Cl,-2,/,21,11*,2
O=C(NCCCN1CCOCC1)c1cc(-c2cccc(Br)c2)nc2ccccc12,0,2,18,0,4
CC(C)c1nc(NCc2ccccc2)c(C#N)c2c1CCCC2,0,-2,13,-1,-2
C=CCn1c(=O)/c(=C\c2ccsc2)s/c1=C(/C#N)C(=O)NCCN1CCOCC1,1,-6,8,1,-6
Cc1occc1C(=O)N/N=C/c1ccc(N(C)C)cc1,12,0,81*,-2,-3
COc1ccccc1-c1coc2c(CN3C(C)CCCC3C)c(O)ccc2c1=O (configuration not stated),20,0,6,-2,2
N#C/C(=C\c1cc2c(cc1Br)OCO2)c1ccc(C(=O)O)cc1,0,0,31*,-2,1
CN(C)CCCNc1nc(-c2ccccc2)nc2ccccc12,-2,0,16,-1,-3
COc1ccc(-c2nc(C#N)c(N3CCC(C(N)=O)CC3)o2)cc1OC,+,-1,21,0,-1
Oc1ccc(/C=N/Nc2cc(N3CCOCC3)nc(N3CCOCC3)n2)cc1,2,0,58*,-2,1
CCCn1c(=N)c(C(=O)NC2CCCC2)cc2c(=O)n3cccc(C)c3nc21,+,-2,7,0,-6
COc1ccc(CCNc2oc(-c3ccc(OC)c(OC)c3)nc2C#N)cc1,+,2,36*,12*,1
COc1cccc(-c2ccc3n(c2=O)C[C@@H]2[C@@H](CO)[C@H](C(=O)NC4CCCC4)[C@H]3N2C)c1,/,0,/,/,/
COc1ccccc1CNC(=O)C[C@@H]1C[C@H]2c3cc(NC(=O)CC4CC4)ccc3O[C@H]2[C@@H](CO)O1,/,-2,/,/,/
CN(C)c1ccc(/C=N/NC(=O)CCCO)cc1,20,/,22,0,5
CN(C)CCCNc1oc(-c2ccc(Cl)cc2)nc1S(=O)(=O)c1ccccc1,5,-1,11,0,/
Cc1ccc(-n2c(=O)[nH]c3c(C(N)=O)nc(C(C)C)nc32)cc1,10,-2,18,0,-4
Cc1ccc([N+](=O)[O-])cc1-c1ccc(/C=N/NC(=O)CN2CCOCC2)o1,3,/,40*,1,1
SMILES,Mtb FBA inh,Mtb BioA inh,GDH-TPI counter,FadD28 FP inh,3CLpro inhibitor
O=C(O)C1Nc2ccc(Br)cc2C2C=CCC12 (configuration not stated),-2,3,-3,27*,1
COCCn1c(=O)[nH]c2cc(C(=O)OC)ccc2c1=O,19,0,-1,-5,2
O=C(Nc1ccc2[nH]ncc2c1)C1CCC1,1,0,15,-3,-1
CCC(=O)N1C[C@H](C)[C@H](OC)CN(C)C(=O)c2ccc(NC(=O)c3cc(C)on3)cc2OC[C@H]1C,/,-2,/,/,/
C[C@@H]1CN([C@H](C)CO)C(=O)Cc2cc(NS(=O)(=O)c3cn(C)cn3)ccc2O[C@H]1CN(C)C,/,-2,/,/,/
Nc1nnc(CC(=O)N/N=C/c2ccc(-c3ccccc3)o2)s1,2,/,47*,-5,3
CCCCn1nc(C(=O)Oc2ccc3c(C)cc(=O)oc3c2)c2ccccc2c1=O,+,/,4,2,3
O=C(Nc1ccc2c(c1)OCCO2)N1CCN(Cc2ccccc2)CC1,1,6,32*,0,5
CC1=C/C(=C/N(C)C)C(=O)O1,2,/,-2,-1,0
CN1CCN(CCCNC(=O)c2ccc3c(c2)N(Cc2ccc(F)cc2)CCS3)CC1,159*,4,7,0,6
CN(C)C=NC(=O)/C(C#N)=C1\CCc2ccccc2N1,1,0,56*,-2,-3
C[C@@H]1CN([C@@H](C)CO)C(=O)Cc2cc(NC(=O)c3ccncc3)ccc2O[C@H]1CN(C)Cc1ccc2c(c1)OCO2,/,3,/,/,/
CC1Cc2ccccc2N1C(=O)C1CCCN(S(=O)(=O)c2cccc3nsnc23)C1 (configuration not stated),5,-1,-1,-2,12*
Cc1c(-c2cccc(NC(=O)c3ccco3)c2)nc2ncccn12,+,/,29,-5,-4
O=C(N=c1nc2ccccn2s1)c1ccccc1,2,0,32*,0,/
CCCc1cc(=O)oc2c3c(cc(OCC(=O)NCc4ccccn4)c12)OC(C)(C)CC3,192*,7,18,-3,0
CCCCNC(=O)CC1S/C(=N/N=C/c2ccc(OC)cc2)NC1=O (configuration not stated),-2,/,33*,-3,-2
CCCC1=NN2C(=N)/C(=C\c3ccc(SCc4ccco4)o3)C(=O)N=C2S1,-5,-5,9,14*,3
CCC(SC1=NCCS1)C(=O)Nc1nnc(-c2ccccc2OC)s1 (configuration not stated),0,-2,-2,-2,-5
O=C(N/N=C/c1ccc[nH]1)c1cc(-c2cccs2)nc2ccccc12,8,0,14,-4,7
